Holding throughout (assay): universal protein binding microarray (PBM); transcription factors of Arabidopsis thaliana; high values mean tight binding
What all share (details): protein: recombinant; tags: GST; chain copies: 2; dsDNA, one strand shown

One test deals with T1, GST-ANAC092(1-176) (Arabidopsis thaliana, UniProt Q9FKA0 1-176).
T1 sequence: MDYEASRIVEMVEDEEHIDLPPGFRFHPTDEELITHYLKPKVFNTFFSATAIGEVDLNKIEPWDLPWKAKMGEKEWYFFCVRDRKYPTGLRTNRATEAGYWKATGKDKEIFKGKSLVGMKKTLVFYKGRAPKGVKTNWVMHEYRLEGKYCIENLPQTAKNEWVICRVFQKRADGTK
The procedure, abridged:
(§1)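 Protein amounts were determined by A280 or anti-GST western blot after glutathione–Sepharose 4B purification of GST-tagged proteins induced in cells, with zinc acetate included for zinc-finger proteins. Duplicate runs at 200 to 500 nM final were done on custom all-10-mer Agilent 4 × 180K arrays made double-stranded by primer extension. The normalised enrichment score (E-score) over gapped and ungapped 8-mers is the measure of binding.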

The target of another test is GST-NTL6(1-168) (Arabidopsis thaliana, UniProt Q9SCK6 1-168). The procedure, abridged:
as §1

The target of the next test is T2, GST-ANAC019 NAC domain (Arabidopsis thaliana, UniProt Q9C932 14-162).
T2 sequence: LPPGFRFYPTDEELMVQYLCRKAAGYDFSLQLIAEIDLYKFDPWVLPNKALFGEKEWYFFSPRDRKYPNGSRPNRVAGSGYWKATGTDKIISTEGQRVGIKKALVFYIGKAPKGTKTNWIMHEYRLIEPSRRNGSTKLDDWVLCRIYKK
A digest of the protocol: as §1

A further test concerns the target T3, GST-ANAC055(1-171) (Arabidopsis thaliana, UniProt Q9LDY8 1-171).
T3 sequence: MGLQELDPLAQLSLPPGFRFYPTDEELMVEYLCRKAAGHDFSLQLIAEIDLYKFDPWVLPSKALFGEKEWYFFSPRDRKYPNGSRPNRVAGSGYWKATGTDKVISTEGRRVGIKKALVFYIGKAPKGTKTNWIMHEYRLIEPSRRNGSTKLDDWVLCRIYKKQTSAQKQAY
The procedure, abridged: as §1

For another test, the target named is T4, GST-ATAF1 NAC domain (Arabidopsis thaliana, UniProt Q39013 7-158).
T4 sequence: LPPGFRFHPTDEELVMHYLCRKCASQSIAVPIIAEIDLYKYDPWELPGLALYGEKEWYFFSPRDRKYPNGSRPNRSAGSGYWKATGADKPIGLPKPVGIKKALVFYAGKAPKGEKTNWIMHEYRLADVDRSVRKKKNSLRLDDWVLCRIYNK
The procedure, abridged:
as §1

The target in test [1] is T5, GST-ANAC092(1-285) full length (Arabidopsis thaliana, UniProt Q9FKA0 1-285).
T5 sequence: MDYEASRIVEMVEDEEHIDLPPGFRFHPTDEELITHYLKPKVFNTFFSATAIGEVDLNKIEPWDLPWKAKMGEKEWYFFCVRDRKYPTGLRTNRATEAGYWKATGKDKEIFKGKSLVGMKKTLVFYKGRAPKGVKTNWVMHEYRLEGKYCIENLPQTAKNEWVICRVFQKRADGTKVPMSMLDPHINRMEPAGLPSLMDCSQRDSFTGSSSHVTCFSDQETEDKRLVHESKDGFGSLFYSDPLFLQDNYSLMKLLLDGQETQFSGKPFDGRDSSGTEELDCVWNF
The procedure, abridged:
as §1

For the next test, the target named is T6, GST-NAP(1-166) (Arabidopsis thaliana, UniProt O49255 1-166).
T6 sequence: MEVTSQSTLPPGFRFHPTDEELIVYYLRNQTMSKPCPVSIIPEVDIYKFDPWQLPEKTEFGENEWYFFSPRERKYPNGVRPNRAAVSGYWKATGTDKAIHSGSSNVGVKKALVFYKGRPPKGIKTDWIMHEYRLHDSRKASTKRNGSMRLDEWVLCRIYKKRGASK
A digest of the protocol:
as §1

A further test addresses T7, GST-NST2(1-184) (Arabidopsis thaliana, UniProt Q9M274 1-184).
T7 sequence: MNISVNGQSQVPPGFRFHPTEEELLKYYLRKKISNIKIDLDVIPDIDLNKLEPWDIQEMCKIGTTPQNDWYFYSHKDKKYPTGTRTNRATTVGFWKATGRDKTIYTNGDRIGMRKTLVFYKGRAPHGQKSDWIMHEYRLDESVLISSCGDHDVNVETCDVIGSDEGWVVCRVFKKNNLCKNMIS
A digest of the protocol:
as §1

The next test addresses T8, GST-SND1(1-203) (Arabidopsis thaliana, UniProt Q9LPI7 1-203).
T8 sequence: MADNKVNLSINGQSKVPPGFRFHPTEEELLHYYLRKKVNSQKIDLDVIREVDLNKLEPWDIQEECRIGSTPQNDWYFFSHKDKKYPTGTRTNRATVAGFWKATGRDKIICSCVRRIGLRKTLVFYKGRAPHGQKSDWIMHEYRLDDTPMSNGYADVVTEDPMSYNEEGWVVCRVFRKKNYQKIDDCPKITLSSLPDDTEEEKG
The procedure, abridged:
as §1

A further test deals with T9, GST-VND3 NAC domain (Arabidopsis thaliana, UniProt Q9FH59 12-162).
T9 sequence: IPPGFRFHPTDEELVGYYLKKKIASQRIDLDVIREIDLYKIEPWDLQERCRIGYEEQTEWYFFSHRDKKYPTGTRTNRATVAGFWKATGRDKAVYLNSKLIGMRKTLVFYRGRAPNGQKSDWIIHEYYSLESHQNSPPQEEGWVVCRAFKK
The procedure, abridged:
as §1

Another test concerns the target T10, GST-VND7 NAC domain (Arabidopsis thaliana, UniProt Q9C8W9 9-158).
T10 sequence: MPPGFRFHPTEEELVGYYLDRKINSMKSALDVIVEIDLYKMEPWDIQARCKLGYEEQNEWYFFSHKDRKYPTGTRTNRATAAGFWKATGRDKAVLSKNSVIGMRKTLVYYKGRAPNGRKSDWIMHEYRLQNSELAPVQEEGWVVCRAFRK
The procedure, abridged:
as §1

Another test concerns the target T11, GST-NTL8 NAC domain (Arabidopsis thaliana, UniProt Q9XIN7 14-156).
T11 sequence: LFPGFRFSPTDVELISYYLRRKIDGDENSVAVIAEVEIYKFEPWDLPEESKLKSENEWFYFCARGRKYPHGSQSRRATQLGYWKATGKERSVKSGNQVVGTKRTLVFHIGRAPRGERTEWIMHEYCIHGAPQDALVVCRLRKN
A digest of the protocol:
as §1

Sequence of GST-NTL6(1-168) (Q9SCK6 1-168): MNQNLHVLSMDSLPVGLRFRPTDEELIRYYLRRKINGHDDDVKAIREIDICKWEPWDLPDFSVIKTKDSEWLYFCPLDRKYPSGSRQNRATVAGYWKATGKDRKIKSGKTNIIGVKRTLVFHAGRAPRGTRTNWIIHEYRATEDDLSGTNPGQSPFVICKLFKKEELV

Regarding ATACGTAT, the binding signal in the test with GST-ANAC092(1-176) is 0.156 E-score; in the test with GST-NTL6(1-168) it was 0.12 E-score; in the test with GST-ANAC019 NAC domain, 0.281 E-score; in the test with GST-ANAC055(1-171) it was 0.379 E-score; with GST-ATAF1 NAC domain it was 0.231 E-score; in test [1] it was 0.37 E-score. Besides, the binding signal came to 0.445 E-score in the test with GST-NAP(1-166); 0.186 E-score with GST-NST2(1-184); 0.211 E-score with GST-SND1(1-203); 0.347 E-score with GST-VND3 NAC domain; 0.293 E-score in the test with GST-VND7 NAC domain.
As to AATGCCGT, the binding signal came to 0.335 E-score with GST-ANAC092(1-176); 0.0523 E-score with GST-NTL6(1-168); 0.428 E-score with GST-ANAC019 NAC domain; 0.391 E-score with GST-ANAC055(1-171); 0.342 E-score in the test with GST-ATAF1 NAC domain; 0.365 E-score in [1]. Besides, the binding signal came to 0.366 E-score in the test with GST-NAP(1-166); 0.114 E-score in the test with GST-NST2(1-184); 0.0974 E-score with GST-SND1(1-203); 0.407 E-score with GST-VND3 NAC domain; 0.4 E-score with GST-VND7 NAC domain.
For ACGTATCT, the binding signal in the test with GST-ANAC092(1-176) was 0.189 E-score; with GST-NTL6(1-168), 0.0824 E-score; with GST-ANAC019 NAC domain it was 0.425 E-score; in the test with GST-ANAC055(1-171), 0.38 E-score; with GST-ATAF1 NAC domain, 0.334 E-score; in [1], 0.306 E-score. For the same sequence, the binding signal in the test with GST-NAP(1-166) was 0.393 E-score; in the test with GST-NST2(1-184), 0.189 E-score; in the test with GST-SND1(1-203), 0.14 E-score; with GST-VND3 NAC domain it was 0.393 E-score; with GST-VND7 NAC domain, 0.313 E-score.
Consider ATACGCAA, for which the binding signal with GST-ANAC092(1-176) was 0.485 E-score; with GST-NTL6(1-168), 0.0867 E-score; with GST-ANAC019 NAC domain, 0.429 E-score; with GST-ANAC055(1-171) it was 0.397 E-score; with GST-ATAF1 NAC domain it was 0.336 E-score; in [1], 0.487 E-score. Besides, the binding signal in the test with GST-NAP(1-166) came to 0.459 E-score; with GST-NST2(1-184), 0.406 E-score; with GST-NTL8 NAC domain it was 0.172 E-score; with GST-SND1(1-203) it was 0.462 E-score; in the test with GST-VND3 NAC domain it was 0.435 E-score; in the test with GST-VND7 NAC domain it was 0.433 E-score.
Take AACGTGTA: the binding signal with GST-ANAC092(1-176) was determined as 0.403 E-score; with GST-NTL6(1-168) it was 0.0638 E-score; with GST-ANAC019 NAC domain it was 0.165 E-score; in the test with GST-ANAC055(1-171), 0.2 E-score; with GST-ATAF1 NAC domain, 0.266 E-score; in test [1], 0.432 E-score. Besides, the binding signal with GST-NAP(1-166) came to 0.125 E-score; with GST-NST2(1-184), 0.265 E-score; with GST-SND1(1-203) it was 0.295 E-score; in the test with GST-VND3 NAC domain it was 0.275 E-score; with GST-VND7 NAC domain, 0.0615 E-score.
Consider CACGTAAA, for which the binding signal in the test with GST-ANAC092(1-176) worked out at 0.425 E-score; with GST-NTL6(1-168), 0.0987 E-score; in the test with GST-ANAC019 NAC domain, 0.43 E-score; in the test with GST-ANAC055(1-171) it was 0.414 E-score; with GST-ATAF1 NAC domain, 0.332 E-score; in test [1], 0.431 E-score. The binding signal in the test with GST-NAP(1-166) amounted to 0.35 E-score; with GST-NST2(1-184), 0.293 E-score; with GST-SND1(1-203), 0.289 E-score; in the test with GST-VND3 NAC domain, 0.414 E-score; with GST-VND7 NAC domain, 0.346 E-score.
On to TACACGCA, for which the binding signal with GST-ANAC092(1-176) is 0.467 E-score; in the test with GST-NTL6(1-168), 0.0803 E-score; with GST-ANAC019 NAC domain it was 0.415 E-score; with GST-ANAC055(1-171) it was 0.382 E-score; with GST-ATAF1 NAC domain it was 0.369 E-score; in test [1], 0.463 E-score. Besides, the binding signal came to 0.375 E-score in the test with GST-NAP(1-166); 0.363 E-score in the test with GST-NST2(1-184); 0.385 E-score with GST-SND1(1-203); 0.404 E-score in the test with GST-VND3 NAC domain; 0.385 E-score with GST-VND7 NAC domain.

The record behind these values is publication PMC4081100, “A DNA-binding-site landscape and regulatory network analysis for NAC transcription factors in Arabidopsis thaliana”.
